# ERb SRC1 inh – blocks coactivator binding to human estrogen receptor beta; Q92731; inhibition, % at 25.6 µM; 1.3% of 86,000 active; TR-FRET ER-beta LBD / SRC1-Cy5 peptide binding; receptor agonist-loaded with 1 µM estradiol;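 active = compounds whose percent inhibition of the receptor-coactivator binding signal exceeds about 50% in the single-dose screen, limit read from the data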;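 note: 0% = receptor plus peptide wells without compound and 100% = peptide-only wells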
# Target sequence (Q92731 whole entry, looked up, the tested form may be a part): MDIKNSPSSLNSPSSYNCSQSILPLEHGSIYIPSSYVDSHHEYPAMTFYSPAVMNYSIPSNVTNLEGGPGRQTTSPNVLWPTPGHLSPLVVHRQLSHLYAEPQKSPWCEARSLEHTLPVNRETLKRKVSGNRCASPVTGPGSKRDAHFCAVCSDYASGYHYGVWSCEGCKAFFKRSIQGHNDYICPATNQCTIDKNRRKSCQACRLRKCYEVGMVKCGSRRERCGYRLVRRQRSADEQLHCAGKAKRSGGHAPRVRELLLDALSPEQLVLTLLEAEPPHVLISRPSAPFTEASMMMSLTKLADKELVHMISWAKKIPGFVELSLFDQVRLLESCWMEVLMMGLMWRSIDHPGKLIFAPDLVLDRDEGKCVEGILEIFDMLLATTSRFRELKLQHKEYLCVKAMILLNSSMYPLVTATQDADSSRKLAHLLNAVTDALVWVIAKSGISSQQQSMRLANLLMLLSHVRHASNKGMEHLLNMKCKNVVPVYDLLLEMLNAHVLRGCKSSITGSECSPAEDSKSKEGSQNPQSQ
# ERa coact pot – enhances coactivator binding to human estrogen receptor alpha | P03372 | coactivator binding (% of control), % at 25.6 µM | 1.3% of 86,000 active | TR-FRET ERalpha-LBD/SRC-Cy5 coactivator binding, 2 h; 100 = basal binding, no effect; in the data active = activity above about 200%;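 note: binding measured in presence of low estradiol as agonist stimulus; 0% = peptide alone without receptor and 100% = receptor with peptide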
# ERa coact inh – blocks coactivator binding to human estrogen receptor alpha; TR-FRET ER-alpha LBD / SRC-1 peptide, estradiol-bound; inhibition, % at 25.6 µM; 1.7% of 86,000 active; P03372; in the data active = inhibition above about 50%;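 note: 0% = receptor plus peptide control and 100% = peptide only without receptor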
# MRP resist rev – reverses drug resistance mediated by MRP; 0.04% of 85,000 active; H69AR cells + 2 uM doxorubicin, CellTiter-Glo, 72 h; differential viability (reversal), % at 10 µM;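 active = viability drop by adding the cancer drug above about 55%, with treated viability meeting a 40% cutoff, limit read from the data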;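 note: viability without doxorubicin minus viability with 2 µM doxorubicin for each compound; larger differential means the compound sensitizes cells more to doxorubicin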
# MRP1 act – activates MRP-1. viability increase, % at 10 µM. H69AR cells + doxorubicin, viability rescue, CellTiter-Glo. AID 799. 0.61% of 140,000 active;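 active = viability gain under doxorubicin at or above a set limit, the compound median plus 3 SD, cut at about 4.7% in these data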;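 note: MRP-1 overexpressing cells given doxorubicin 25 µM after compound pretreatment; 18-22 h compound pretreatment then 72 h with doxorubicin before readout; 0% = doxorubicin-only wells and 100% = vehicle-treated cells without doxorubicin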
# Smad3 inh – blocks human Smad3 binding to FoxH1 peptide. TR-FRET Smad3/Dy647-FoxH1 peptide binding, europium anti-His. inhibition, % at 25 µM. 0.29% of 88,000 active;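 active = compounds that reduce the energy-transfer binding signal between the protein and its labelled peptide by more than half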;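 note: 0% = Smad3 plus labelled peptide maximal FRET and 100% = peptide-only background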
# Numbers without * were called inactive; . = no result given; [ ] = another dose, or the depositor's remark. A selection: hits, their analogues and other compounds. The true share with any hit is near 2.9%.
SMILES,ERb SRC1 inh,ERa coact pot,ERa coact inh,MRP resist rev,MRP1 act,Smad3 inh
O=c1oc2ccc3ccccc3c2cc1-c1nnc(-c2ccccc2)o1,19.9,67.7,65.2*[fluorescence artefact?],10.9,-2.7,17.6
Cc1cc(C(=O)COc2ccc3ccc(=O)oc3c2)c(C)n1Cc1cccs1,36.5,347.1*[fluorescence artefact?],58.2*[fluorescence artefact?],11.2,-1.2,-19.8
CCOC(=O)Cc1csc(NC(=O)c2ccc(OC)c(OC)c2)n1,-11.3,99.6,-6.2,14.8,-0.6,-1.5
O=C(NC1CCN(Cc2ccccc2)CC1)C1CCN(c2nnc(-n3cccc3)s2)CC1,16.1,-0.4,53.9*[fluorescence artefact?],2.5,-1.5,-3.4
COc1ccc(N2CCn3c2nc2c3c(=O)n(CCCc3ccccc3)c(=O)n2C)cc1,42.7,32.7,87.3*[fluorescence artefact?],12.7,.,21.1
COC(=O)/C(=C\Nc1ccc(Cl)c2ccccc12)c1ncc(C(F)(F)F)cc1Cl,14.4,106.9,55.0*,-21.9,-1.3,5.3
CCOC(=O)Cn1c(=O)oc2cc(S(=O)(=O)N3CCN(c4ccccn4)CC3)ccc21,33.0,244.9*[fluorescence artefact?],30.6,13.2,-2.2,-5.3
CCOC(=O)N1CCN(C(=O)C2CCN(S(=O)(=O)CC)CC2)CC1,-4.0,238.2*[fluorescence artefact?],0.3,-1.1,-2.2,-6.0
COCCCNC(=O)c1cccn2c(=O)c3cc4ccccc4cc3nc12,-11.0,117.3,-32.0,-7.4,-4.4,5.4
CC(C)Oc1cc(O)c2c(c1)OCC=C2CCC(=O)O,.,.,.,.,.,4.6
COC(=O)c1ccc2c(=O)n(CCCCCC(=O)NCc3ccc4c(c3)OCO4)c(=O)[nH]c2c1,43.1,77.7,88.2*,6.6,-0.5,2.1
CC(C)(Oc1ccc(Cl)cc1)C(=O)NC1=NN(c2ccccc2)C(=O)C1,.,.,.,.,0.8,.
O=C(CSc1nc2c(c(C(F)(F)F)n1)CCc1ccccc1-2)NCc1ccc(F)cc1,16.7,229.2*,3.6,-2.3,-2.5,-76.6
COC(=O)Oc1c(Br)c(=O)oc2ccccc12,45.3,31.5,63.8*,-6.9,-2.2,-7.7
Cc1oc2c(C)c(O)ccc2c(=O)c1-c1cnn(-c2ccccc2)c1,60.1*[fluorescence artefact?],181.3,70.1*[fluorescence artefact?],-16.4,0.0,0.6
N#C/C(=N\Nc1ccc(Cl)cc1)C(=N)N1CCCCC1,11.7,44.3,-2.8,3.4,0.3,-5.8
O=C(Nc1nc(-c2cccs2)cs1)c1cccc(S(=O)(=O)N2CCCCCC2)c1,-1.4,189.1,-11.2,-13.7,-2.7,3.8
Cc1nc2c(Br)c3nc(C(F)(F)F)[nH]c3c(Br)c2[nH]1,73.7*[fluorescence artefact?],67.6,38.2,-6.6,0.1,3.0
O=c1[nH]c2ccc(Cl)cc2c(-c2ccccc2)c1N1CCN(c2ccccn2)CC1,30.1,259.6*[fluorescence artefact?],12.6,32.8,-1.1,0.5
Cc1occc1C(=O)NCCCCNC(=O)c1ccoc1C,-7.4,132.2,-5.6,4.7,0.7,7.6
Cc1nc(CS(=O)c2ccc(Cl)cc2)cc(NCc2ccc(Cl)cc2Cl)n1 (centres undefined),-46.8,106.9,-50.5,-15.4,-2.5,9.0
CN1CCC(=NNc2ccc(S(=O)(=O)N3CCOCC3)cc2[N+](=O)[O-])CC1,.,.,.,.,-2.0,.
Cc1cccc(Cc2cnc(NC(=O)CN3C(=O)/C(=C/c4ccccc4)SC3=S)s2)c1,.,.,.,.,5.6*,.
COc1ccc([N+](=O)[O-])cc1NC(=O)C(C)Sc1nc(-c2ccccc2)cs1 (centres undefined),.,.,.,.,0.7,.
O=C(N/N=C/c1cccc(O)c1)c1ccncc1,.,.,.,.,.,-0.8
SMILES,ERb SRC1 inh,ERa coact pot,ERa coact inh,MRP resist rev,MRP1 act,Smad3 inh
CC1=C(CC[C@H](C)CO)O[C@@H]2C[C@@H]3[C@H]4CC[C@H]5C[C@@H](O)CC[C@]5(C)[C@@H]4CC(=O)[C@@]3(C)[C@H]12,.,.,.,.,.,98.7*
CCN(CC)C(=O)Oc1ccc(NC(C)=O)cc1,-2.9,96.9,3.1,5.2,0.4,6.4
C/C(N)=C(/C#N)C(=O)CSc1ncnc2ccccc12,44.8,51.0,43.1,-4.8,-2.4,8.7
O=C(Nc1nnc(C(F)(F)F)s1)C1COc2ccccc2O1 (centres undefined),-1.7,100.5,1.3,-11.0,5.3*,3.8
O=C(O)C/C(=C/c1ccco1)C(=O)O,.,.,.,.,.,5.9
C[N+](C)(C)c1nc(N)nc2c1ncn2[C@H]1O[C@@H](CO)[C@H](O)[C@H]1O,.,.,.,.,.,-1.7
O=C(COc1nsnc1N1CCOCC1)N/N=C/c1ccccc1O,.,.,.,.,5.5*,.
CC(Cc1ccc(O)c(O)c1)C(C)Cc1ccc(O)c(O)c1 (centres undefined),82.8*[fluorescence artefact?],40.3,65.9*,-23.4,.,4.3
COC(=O)c1ccc(Cn2nc(C)cc2C)cc1,-4.2,90.6,-6.5,0.0,0.7,5.1
N=c1c(C(=O)NCc2ccco2)cc2c(=O)n3ccccc3nc2n1CCc1ccccc1,50.4*,47.7,80.6*[fluorescence artefact?],-1.1,-7.3,-5.2
CCN1C(=O)CC(C(=O)NC)SC1=Nc1cc(Cl)c(O)c(Cl)c1 (centres undefined),50.2*[fluorescence artefact?],81.4,31.3,-1.2,-2.7,-21.9
CCOC(=O)c1c(C)oc2c1c(C(c1cccnc1)N1CCN(C)CC1)c(O)c1ccccc12 (centres undefined),64.5*[fluorescence artefact?],50.7,77.4*[fluorescence artefact?],0.8,.,7.6
Cc1c(Cl)cccc1NC(=O)C[C@H]1Sc2ccccc2NC1=O,.,.,.,.,.,3.2
COc1cc(NC(=O)CCNC(=O)Cn2cnc3ccccc3c2=O)cc(OC)c1OC,9.4,82.4,83.1*[fluorescence artefact?],-4.8,-0.6,0.8
CCOC(=O)c1nnc(-c2ccc(C)cc2)nc1Oc1ccc(Cl)cc1Cl,.,.,.,.,5.0*,.
CC(=O)c1cccc(NC(=O)CN2C(=O)NC3(CCCCCCC3)C2=O)c1,31.2,68.6,56.6*,-19.0,-1.3,10.0
Cc1cc2nc(C)n(CCCNC(=O)Nc3cccc4ccccc34)c2cc1C,32.9,96.4,50.7*[fluorescence artefact?],12.7,1.8,1.7
O=C(NCCN1C(=O)S/C(=C/c2ccccc2)C1=O)C1CCCN1C(=O)c1cccs1 (centres undefined),.,.,.,.,7.5*,.
N=C(N)SC(c1ccccc1)c1ccccc1,.,.,.,.,.,-3.8
COc1ccc(Nc2nc(N3CCCC3)c3ccccc3n2)cc1,5.8,34.1,68.5*[fluorescence artefact?],-15.3,-2.4,-8.1
Cc1ccccc1C(O)c1ccncc1 (centres undefined),.,.,.,.,-1.8,.
N=C(N)SCc1ccc(Cl)cc1Cl (tested in a mixture with another compound),.,.,.,.,.,3.1
O=[N+]([O-])c1ccc([C@@H](Nc2ccccc2)c2ccc3cccnc3c2O)cc1,.,.,.,.,.,15.3
CCOC(=O)c1ccc(N2C(=O)c3n[nH]c(C)c3C2c2ccco2)cc1 (centres undefined),-8.1,44.0,13.2,4.1,-1.3,1.5
